For four compounds, outcome and AC50 results are on record in PubChem BioAssay (EPA / NIEHS).

Calls of active or inactive are those of the source. Rule for the calls: active = hit-call score of the fitted dose curve at least 0.9, where 1 is the maximum; inactive = score below 0.9.

Read-out in experiment [1]: urokinase plasminogen activator (uPA), PLAU (gene 5328)
As to the kind of experiment: BSK_KF3CT_uPA: BioMAP Diversity Plus: KF3CT Assay for urokinase plasminogen activator (uPA) Biomarker Activity (AID 2283075). The settings on record: primary human keratinocytes with fibroblasts; actives raise or lower the signal. The procedure, abridged:
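Values derive from bidirectional fitting against DMSO controls. Keratinocyte/foreskin fibroblast co-cultures received chemical; 24 h later uPA was detected by ELISA, with SRB total-protein staining in parallel wells for overt cytotoxicity.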

Read-out in experiment [2]: CD40, CD40 (gene 958)
As to the kind of experiment: BSK_LPS_CD40: BioMAP Diversity Plus: LPS Assay for CD40 Biomarker Activity (AID 2283076). The conditions noted are these: primary human HUVEC with PBMC; actives raise or lower the signal. The procedure, abridged: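 HUVEC plus PBMC co-culture stimulated with LPS; CD40 quantified by ELISA 24 h after compound dosing. Fitting was bidirectional relative to DMSO. SRB staining of parallel cultures flagged overt cytotoxicity.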

Read-out in experiment [3]: E-selectin (Homo sapiens) (UniProt P16581)
As to the kind of experiment: BSK_LPS_Eselectin: BioMAP Diversity Plus: LPS Assay for Eselectin Biomarker Activity (AID 2283077). The conditions noted are these: primary human HUVEC with PBMC; actives raise or lower the signal. In outline:
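Human umbilical vein endothelial cells co-cultured with PBMC under LPS stimulation; cell-surface E-selectin measured by ELISA 24 h after dosing. Change in either direction versus DMSO, with SRB total-protein staining in parallel cultures for cytotoxicity.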

The nature of experiment [4]: BSK_LPS_SRB: Viability Assessment in the BioMAP Diversity Plus: LPS Assay (AID 2283079).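 Note: total protein by sulforhodamine B absorbance as a cytotoxicity measure; measured one day after compound addition; fitted in both directions against DMSO so loss or gain of signal counts.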 The conditions noted are these: primary human HUVEC with PBMC. The procedure, abridged: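 Co-culture of human umbilical vein endothelial cells and PBMC, read 24 h after dosing. Total protein by 0.1% SRB staining after 10% TCA fixation, absorbance at 560 nm; bidirectional fit against DMSO.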

Read-out in experiment [5]: Interleukin-1 alpha (IL1a), IL1A (gene 3552)
Description: BSK_LPS_IL1a: BioMAP Diversity Plus: LPS Assay for Interleukin-1 alpha (IL1a) Biomarker Activity (AID 2283080). The conditions noted are these: primary human HUVEC with PBMC; actives raise or lower the signal. In outline: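 Human umbilical vein endothelial cells co-cultured with PBMC and stimulated with LPS; IL-1a measured by ELISA 24 h after dosing. Bidirectional fitting against DMSO; cytotoxicity checked by SRB staining in parallel cultures.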

Read-out in experiment [6]: Monocyte Chemoattractant Protein-1 (MCP1), CCL2 (gene 6347)
As to the kind of experiment: BSK_LPS_MCP1: BioMAP Diversity Plus: LPS Assay for Monocyte Chemoattractant Protein-1 (MCP1) Biomarker Activity (AID 2283081).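 For AC50: secreted MCP-1 protein quantified by ELISA in culture supernatant.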 The settings on record: primary human HUVEC with PBMC; actives raise or lower the signal. The procedure, abridged: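 Human umbilical vein endothelial cells co-cultured with PBMC, LPS-stimulated; secreted MCP-1 measured by ELISA 24 h after compound addition. Bidirectional curve fitting against DMSO baseline; SRB total-protein staining in parallel cultures for cytotoxicity.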

Experiment [7] can be described thus: BSK_LPS_PGE2: BioMAP Diversity Plus: LPS Assay for Prostaglandin E2 (PGE2) Biomarker Activity (AID 2283082).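 For AC50: secreted prostaglandin E2 measured by ELISA in LPS-stimulated co-culture.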 The conditions noted are these: primary human HUVEC with PBMC; actives raise or lower the signal. The procedure, abridged:
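ELISA read-out of PGE2 from human umbilical vein endothelial cells co-cultured with peripheral blood mononuclear cells under LPS, 24 h post-dose. Gain or loss of signal scored relative to DMSO baseline.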

Read-out in experiment [8]: Macrophage colony-stimulating factor (MCSF), CSF1 (gene 1435)
As to the kind of experiment: BSK_LPS_MCSF: BioMAP Diversity Plus: LPS Assay for Macrophage colony-stimulating factor (MCSF) Biomarker Activity (AID 2283083). The conditions noted are these: primary human HUVEC with PBMC; actives raise or lower the signal. In outline:
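HUVEC–PBMC co-culture, M-CSF measured by ELISA 24 h after chemical dosing. Fitted in both directions relative to DMSO as negative control; overt cytotoxicity assessed by SRB total-protein staining in parallel cultures.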

Read-out in experiment [9]: Tumor necrosis factor (Homo sapiens) (UniProt P01375)
As to the kind of experiment: BSK_LPS_TNFa: BioMAP Diversity Plus: LPS Assay for Tumour Necrosis Factor alpha (TNFa) Biomarker Activity (AID 2283085).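 For AC50: TNFa protein level quantified by ELISA in the co-culture.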 The settings on record: primary human HUVEC with PBMC; actives raise or lower the signal. In outline:
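HUVEC/PBMC co-culture, LPS-stimulated; 24 h post-dose; TNFa by ELISA; gain or loss of signal fitted bidirectionally vs DMSO baseline.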

Read-out in experiment [10]: Vascular cell adhesion molecule 1 (VCAM1), VCAM1 (gene 7412)
Description: BSK_LPS_VCAM1: BioMAP Diversity Plus: LPS Assay for Vascular cell adhesion molecule 1 (VCAM1) Biomarker Activity (AID 2283086). The settings on record: primary human HUVEC with PBMC; actives raise or lower the signal. The procedure, abridged: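 ELISA read-out of VCAM-1 at 24 h post-dosing in an LPS-driven HUVEC/PBMC primary human co-culture; gain or loss of signal fitted bidirectionally against DMSO baseline. Cytotoxicity tracked in parallel cultures by SRB total-protein staining.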

Read-out in a further experiment: CD38, CD38 (gene 952)
Description: BSK_SAg_CD38: BioMAP Diversity Plus: SAg Assay for CD38 Biomarker Activity (AID 2283087). The settings on record: primary human HUVEC with PBMC; actives raise or lower the signal. In outline:
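Measures CD38 on a human endothelial/PBMC co-culture driven by SEB and TSST-1, 24 h after compound exposure, using ELISA with fluorescence detection; DMSO defines baseline for bidirectional curve fitting.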

Read-out in experiment [11]: CD40, CD40 (gene 958)
As to the kind of experiment: BSK_SAg_CD40: BioMAP Diversity Plus: SAg Assay for CD40 Biomarker Activity (AID 2283088). The settings on record: primary human HUVEC with PBMC; actives raise or lower the signal. In outline: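 HUVEC plus PBMC co-culture, superantigen-activated, with CD40 read by ELISA 24 h after dosing. Curves fitted in both directions against DMSO. Overt cytotoxicity checked by parallel SRB total-protein staining.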

Read-out in a further experiment: CD69, CD69 (gene 969)
As to the kind of experiment: BSK_SAg_CD69: BioMAP Diversity Plus: SAg Assay for CD69 Biomarker Activity (AID 2283089).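 For AC50: cell surface CD69 protein quantified by ELISA with fluorescence detection.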 The settings on record: primary human HUVEC with PBMC; actives raise or lower the signal. In outline: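 Values derive from bidirectional fitting relative to DMSO vehicle. Cells: umbilical vein endothelium plus peripheral blood mononuclear cells, treated 24 h before fluorescent ELISA for CD69.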

Read-out in experiment [12]: Monocyte Chemoattractant Protein-1 (MCP1), CCL2 (gene 6347)
As to the kind of experiment: BSK_SAg_MCP1: BioMAP Diversity Plus: SAg Assay for Monocyte Chemoattractant Protein-1 (MCP1) Biomarker Activity (AID 2283090). The conditions noted are these: primary human HUVEC with PBMC; actives raise or lower the signal. The procedure, abridged: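 Values derive from bidirectional fitting of ELISA-measured MCP1 against DMSO controls. Readings were taken 24 h after dosing human vascular endothelial cells co-cultured with peripheral blood mononuclear cells under superantigen stimulation.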

Read-out in experiment [13]: E-selectin (Homo sapiens) (UniProt P16581)
As to the kind of experiment: BSK_SAg_Eselectin: BioMAP Diversity Plus: SAg Assay for Eselectin Biomarker Activity (AID 2283091). The settings on record: primary human HUVEC with PBMC; actives raise or lower the signal. In outline: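 Human umbilical vein endothelial cells co-cultured with peripheral blood mononuclear cells, SAg system. E-selectin is measured by ELISA 24 h after dosing and fitted bidirectionally against DMSO. Cytotoxicity is checked by SRB staining of parallel cultures.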

Read-out in experiment [14]: Monokine induced gamma interferon (MIG), CXCL9 (gene 4283)
Description: BSK_SAg_MIG: BioMAP Diversity Plus: SAg Assay for Monokine induced gamma interferon (MIG) Biomarker Activity (AID 2283092). The settings on record: primary human HUVEC with PBMC; actives raise or lower the signal. In outline: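 Values reflect bidirectional fitting of ELISA-measured MIG against DMSO vehicle, taken 24 h after dosing of a co-culture of human umbilical vein endothelial cells and peripheral blood mononuclear cells.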

Read-out in experiment [15]: Interleukin-8 (IL8), CXCL8 (gene 3576)
Description: BSK_SAg_IL8: BioMAP Diversity Plus: SAg Assay for Interleukin-8 (IL8) Biomarker Activity (AID 2283094). The settings on record: primary human HUVEC with PBMC; actives raise or lower the signal. In outline: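 HUVEC/PBMC co-culture, 24 h post-dose; IL-8 by ELISA. Gain or loss of signal fitted bidirectionally vs DMSO baseline.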

The nature of experiment [16]: BSK_SAg_PBMCCytotoxicity: PBMC Cytotoxicity Assessment in the BioMAP Diversity Plus: SAg Assay (AID 2283093).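 For AC50: PBMC superantigen activated with SEB plus TSST-1 one hour after compound addition.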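 Note: PBMC viability measured as Alamar Blue reduction fluorescence at 546/580 nm; fitted both ways against DMSO so a hit may be loss or gain of signal.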 The conditions noted are these: primary human HUVEC with PBMC. The procedure, abridged:
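Alamar Blue reduction (6 h, 546/580 nm) reports PBMC cytotoxicity after 90 h superantigen activation (SEB, TSST-1; 20 ng/mL final each) with 1 h compound pre-treatment. Gain or loss of signal fitted versus DMSO.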

Sequence of Tumor necrosis factor (Homo sapiens) (P01375 whole entry, looked up): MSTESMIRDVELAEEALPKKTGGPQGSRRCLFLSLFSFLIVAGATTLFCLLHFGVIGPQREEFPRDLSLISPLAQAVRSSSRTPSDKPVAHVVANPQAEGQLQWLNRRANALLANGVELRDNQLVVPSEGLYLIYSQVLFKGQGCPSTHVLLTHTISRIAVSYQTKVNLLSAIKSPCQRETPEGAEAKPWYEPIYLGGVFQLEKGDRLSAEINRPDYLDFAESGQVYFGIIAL
Sequence of E-selectin (Homo sapiens) (P16581 whole entry, looked up): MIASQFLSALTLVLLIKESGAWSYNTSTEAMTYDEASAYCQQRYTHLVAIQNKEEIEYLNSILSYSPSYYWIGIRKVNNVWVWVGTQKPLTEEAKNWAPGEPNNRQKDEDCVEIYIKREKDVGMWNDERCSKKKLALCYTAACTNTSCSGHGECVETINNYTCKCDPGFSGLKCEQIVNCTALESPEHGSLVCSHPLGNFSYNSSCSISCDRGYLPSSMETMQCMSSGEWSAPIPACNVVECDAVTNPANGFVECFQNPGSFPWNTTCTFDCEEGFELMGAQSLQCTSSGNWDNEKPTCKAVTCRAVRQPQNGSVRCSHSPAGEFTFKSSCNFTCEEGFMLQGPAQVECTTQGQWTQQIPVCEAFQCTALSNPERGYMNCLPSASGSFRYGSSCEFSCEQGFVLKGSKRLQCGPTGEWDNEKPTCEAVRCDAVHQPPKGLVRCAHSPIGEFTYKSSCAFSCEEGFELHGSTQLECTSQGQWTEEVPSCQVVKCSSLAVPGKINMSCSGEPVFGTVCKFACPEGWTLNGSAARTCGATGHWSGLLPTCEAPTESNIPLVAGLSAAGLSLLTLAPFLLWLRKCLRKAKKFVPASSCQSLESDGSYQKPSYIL

Regarding `COC(=O)CCCC(=O)OC`, the outcome was “inactive” in experiment [1]; “inactive” with CD40, CD40 (gene 958) [2]; “inactive” in experiment [3]; “inactive” in experiment [4]; “inactive” in [5]; “inactive” in [6]. Besides, the outcome is “inactive” in experiment [7]; “inactive” in [8]; “inactive” in [9]; “inactive” in experiment [10]; “inactive” in the experiment with CD38, CD38 (gene 952); “inactive” with CD40, CD40 (gene 958) [11]. The outcome in the experiment with CD69, CD69 (gene 969) is “inactive”; in experiment [12] it was “inactive”; in [13], “inactive”; in experiment [14], “inactive”; in experiment [15] it was “inactive”.

As for `NC(=Nc1ccccc1)Nc1ccccc1`, the outcome in experiment [1] is “inactive”; with CD40, CD40 (gene 958) [2] it was “inactive”; in experiment [3], “inactive”; in [4] it was “inactive”; in [5], “inactive”; in experiment [6], “inactive”. Further, the outcome is “inactive” in experiment [7]; “inactive” in [9]; “inactive” in experiment [10]; “inactive” in the experiment with CD38, CD38 (gene 952); “inactive” with CD40, CD40 (gene 958) [11]; “inactive” with CD69, CD69 (gene 969). Moreover, the outcome in experiment [12], in [14], in experiment [16] and in experiment [15] was inactive. In [8], the AC50 is 5.45 µM (active).

Regarding `Cc1c(C)c2c(c(C)c1O)CCC(C)(COc1ccc(CC3SC(=O)NC3=O)cc1)O2` (stereo not given), the AC50 in [1] was 12 µM (active); with CD40, CD40 (gene 958) [2], 28.7 µM (active); in experiment [3] it was 30.3 µM (active); in experiment [4], 26.3 µM (active); in experiment [5], 32.7 µM (active); in experiment [6], 30.8 µM (active). Besides, the AC50 in experiment [7] is 32.5 µM (active); in [8] it was 31.6 µM (active); in experiment [9], 31.6 µM (active); in experiment [10], 30.5 µM (active); with CD38, CD38 (gene 952), 24.9 µM (active); with CD40, CD40 (gene 958) [11], 14.9 µM (active). Also, the AC50 with CD69, CD69 (gene 969) is 21.5 µM (active); in [12], 32.6 µM (active); in [13], 31.9 µM (active); in [14], 31.6 µM (active); in experiment [16], 20 µM (active); in experiment [15] it was 32.8 µM (active).

In the case of `O=C1NC(=O)C(c2ccccc2)(c2ccccc2)N1`, the outcome in [1] is “inactive”; in the experiment with CD40, CD40 (gene 958) [2], “inactive”; in experiment [3] it was “inactive”; in experiment [4], “inactive”; in experiment [5], “inactive”; in [6] it was “inactive”. The outcome was “inactive” in experiment [7]; “inactive” in [8]; “inactive” in [9]; “inactive” in experiment [10]; “inactive” in the experiment with CD38, CD38 (gene 952); “inactive” with CD40, CD40 (gene 958) [11]. The outcome in the experiment with CD69, CD69 (gene 969) was “inactive”; in [12] it was “inactive”; in [13] it was “inactive”; in [14], “inactive”; in experiment [16], “inactive”; in experiment [15], “inactive”.
